Data from article PMC7862700, “An all-to-all approach to the identification of sequence-specific readers for epigenetic DNA modifications on cytosine”.

Assays:
Test in all cases: DAPPL (digital affinity profiling via proximity ligation, sequencing); 10 mM Tris-HCl pH 7.5, 50 mM NaCl, 1 mM DTT, 4% glycerol, room temperature, 30 min; GST-TFs on glutathione beads, 16-mer random dsDNA library, 0.1% formaldehyde crosslink after washing; high values mean tight binding
FEV = target: T1, FEV (Homo sapiens, UniProt Q99581 1-238); settings: protein: recombinant; tags: N-terminal GST; dsDNA, one strand shown
T1 sequence: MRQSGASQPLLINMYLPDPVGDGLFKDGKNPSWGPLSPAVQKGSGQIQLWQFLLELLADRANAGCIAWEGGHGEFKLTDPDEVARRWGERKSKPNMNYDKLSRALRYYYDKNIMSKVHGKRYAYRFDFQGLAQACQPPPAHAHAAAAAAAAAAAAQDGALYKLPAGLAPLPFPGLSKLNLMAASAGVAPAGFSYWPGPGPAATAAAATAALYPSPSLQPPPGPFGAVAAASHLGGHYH
In short: (§1)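 Binding signal is each hexamer's read frequency for a factor divided by its frequency in the tag-only sample. The factors were GST-fused human transcription factors from yeast, captured on glutathione beads, DNA-barcoded and pooled with that sample. Pools were incubated with 200 nmole of a random double-stranded 16-mer DNA library in Tris/NaCl/DTT/glycerol buffer at room temperature for 30 min, then washed, crosslinked with 0.1% formaldehyde, proximity-ligated with BsaI/T4 ligase (1 h, 37 °C), PCR-amplified and sequenced on an Illumina NextSeq500.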

ETV5 = ETV5 (Homo sapiens, UniProt P41161 1-510); settings: protein: recombinant; tags: N-terminal GST; dsDNA, one strand shown
ETV5, sequence (P41161 whole entry): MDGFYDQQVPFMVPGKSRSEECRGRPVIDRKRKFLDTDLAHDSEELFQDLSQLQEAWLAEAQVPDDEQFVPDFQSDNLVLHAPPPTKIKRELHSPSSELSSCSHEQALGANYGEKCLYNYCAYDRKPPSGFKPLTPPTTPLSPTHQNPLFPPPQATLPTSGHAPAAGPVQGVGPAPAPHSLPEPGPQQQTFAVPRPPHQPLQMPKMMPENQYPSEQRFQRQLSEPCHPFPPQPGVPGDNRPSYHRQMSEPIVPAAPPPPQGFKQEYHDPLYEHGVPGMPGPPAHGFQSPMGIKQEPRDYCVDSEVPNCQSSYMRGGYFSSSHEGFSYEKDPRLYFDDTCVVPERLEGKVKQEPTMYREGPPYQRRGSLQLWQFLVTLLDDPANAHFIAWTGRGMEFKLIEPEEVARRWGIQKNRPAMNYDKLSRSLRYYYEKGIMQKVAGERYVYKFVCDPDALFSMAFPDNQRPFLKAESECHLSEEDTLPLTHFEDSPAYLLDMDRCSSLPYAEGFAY
In short: as §1

HSF1 = HSF1 (Homo sapiens, UniProt Q00613 1-529); settings: protein: recombinant; tags: N-terminal GST; chain copies: 3; dsDNA, one strand shown
HSF1, sequence (Q00613 whole entry): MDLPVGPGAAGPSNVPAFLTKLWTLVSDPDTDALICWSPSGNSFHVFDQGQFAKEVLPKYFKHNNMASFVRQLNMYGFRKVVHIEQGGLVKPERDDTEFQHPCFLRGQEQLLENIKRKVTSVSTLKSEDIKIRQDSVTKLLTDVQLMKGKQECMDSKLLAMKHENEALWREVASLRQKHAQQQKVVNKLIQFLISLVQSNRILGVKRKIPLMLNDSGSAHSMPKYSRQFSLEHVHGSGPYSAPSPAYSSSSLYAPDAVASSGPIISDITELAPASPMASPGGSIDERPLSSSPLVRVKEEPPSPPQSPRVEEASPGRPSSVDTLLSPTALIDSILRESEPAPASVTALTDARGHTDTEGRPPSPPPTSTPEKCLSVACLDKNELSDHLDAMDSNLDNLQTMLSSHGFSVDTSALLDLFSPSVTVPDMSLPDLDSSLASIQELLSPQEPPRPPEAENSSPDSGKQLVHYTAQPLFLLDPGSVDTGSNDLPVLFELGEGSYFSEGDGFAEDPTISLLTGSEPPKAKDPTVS
In short: as §1

SPIC = target: T2, SPIC (Homo sapiens, UniProt Q8N5J4 1-248); settings: protein: recombinant; tags: N-terminal GST; dsDNA, one strand shown
T2 sequence: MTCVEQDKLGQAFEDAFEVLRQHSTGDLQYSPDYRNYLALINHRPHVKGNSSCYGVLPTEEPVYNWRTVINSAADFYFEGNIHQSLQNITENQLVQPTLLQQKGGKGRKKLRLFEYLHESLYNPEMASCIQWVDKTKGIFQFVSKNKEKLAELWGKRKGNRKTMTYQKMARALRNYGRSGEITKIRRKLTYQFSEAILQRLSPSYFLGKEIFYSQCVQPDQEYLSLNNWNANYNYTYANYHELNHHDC
In short: as §1

ELF4 = ELF4 (Homo sapiens, UniProt Q99607 1-663); settings: protein: recombinant; tags: N-terminal GST; dsDNA, one strand shown
ELF4, sequence (Q99607 whole entry): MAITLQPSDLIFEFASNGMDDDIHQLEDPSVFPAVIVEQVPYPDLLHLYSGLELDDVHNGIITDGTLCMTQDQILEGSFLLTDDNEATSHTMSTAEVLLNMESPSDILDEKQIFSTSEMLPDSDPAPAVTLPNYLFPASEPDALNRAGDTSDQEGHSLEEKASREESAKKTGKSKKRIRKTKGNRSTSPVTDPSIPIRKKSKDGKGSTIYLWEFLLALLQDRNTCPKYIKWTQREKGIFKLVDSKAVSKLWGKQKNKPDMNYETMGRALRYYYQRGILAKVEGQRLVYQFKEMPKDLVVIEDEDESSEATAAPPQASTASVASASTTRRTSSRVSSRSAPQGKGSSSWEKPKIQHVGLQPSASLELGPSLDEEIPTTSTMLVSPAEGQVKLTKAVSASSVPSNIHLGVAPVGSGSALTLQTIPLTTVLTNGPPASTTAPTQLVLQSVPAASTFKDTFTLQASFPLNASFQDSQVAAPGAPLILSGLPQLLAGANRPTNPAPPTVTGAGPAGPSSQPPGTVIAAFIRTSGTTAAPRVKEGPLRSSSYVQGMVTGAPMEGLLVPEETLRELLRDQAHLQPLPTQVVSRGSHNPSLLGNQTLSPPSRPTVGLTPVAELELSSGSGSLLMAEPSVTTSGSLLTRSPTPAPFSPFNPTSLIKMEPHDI
In short: as §1

ELK4 = target: T3, ELK4 (Homo sapiens, UniProt P28324-2 1-405); settings: protein: recombinant; tags: N-terminal GST; dsDNA, one strand shown
T3 sequence: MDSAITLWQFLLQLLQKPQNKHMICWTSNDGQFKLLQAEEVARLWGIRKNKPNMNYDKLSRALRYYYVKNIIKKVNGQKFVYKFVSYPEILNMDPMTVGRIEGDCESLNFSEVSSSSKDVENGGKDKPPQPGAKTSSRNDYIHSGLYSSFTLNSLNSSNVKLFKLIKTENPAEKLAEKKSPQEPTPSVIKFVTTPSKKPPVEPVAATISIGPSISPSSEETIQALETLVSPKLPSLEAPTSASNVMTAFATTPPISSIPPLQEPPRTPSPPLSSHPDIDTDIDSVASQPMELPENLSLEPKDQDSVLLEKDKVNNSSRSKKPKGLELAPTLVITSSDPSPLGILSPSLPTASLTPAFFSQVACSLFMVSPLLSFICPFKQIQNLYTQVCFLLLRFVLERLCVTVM
In short: as §1

ETV2 = target: T4, ETV2 (Homo sapiens, UniProt O00321 1-342); settings: protein: recombinant; tags: N-terminal GST; dsDNA, one strand shown
T4 sequence: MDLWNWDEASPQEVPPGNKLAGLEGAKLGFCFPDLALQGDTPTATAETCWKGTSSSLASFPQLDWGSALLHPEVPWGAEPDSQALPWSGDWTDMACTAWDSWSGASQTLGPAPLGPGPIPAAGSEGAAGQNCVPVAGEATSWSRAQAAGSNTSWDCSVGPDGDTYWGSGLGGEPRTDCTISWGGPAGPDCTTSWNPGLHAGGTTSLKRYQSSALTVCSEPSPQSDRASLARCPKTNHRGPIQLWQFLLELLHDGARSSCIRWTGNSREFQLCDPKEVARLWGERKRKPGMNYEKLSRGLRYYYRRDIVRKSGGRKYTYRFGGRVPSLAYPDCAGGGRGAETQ
In short: as §1

ELF3 = target: T5, ELF3 (Homo sapiens, UniProt P78545 1-371); settings: protein: recombinant; tags: N-terminal GST; dsDNA, one strand shown
T5 sequence: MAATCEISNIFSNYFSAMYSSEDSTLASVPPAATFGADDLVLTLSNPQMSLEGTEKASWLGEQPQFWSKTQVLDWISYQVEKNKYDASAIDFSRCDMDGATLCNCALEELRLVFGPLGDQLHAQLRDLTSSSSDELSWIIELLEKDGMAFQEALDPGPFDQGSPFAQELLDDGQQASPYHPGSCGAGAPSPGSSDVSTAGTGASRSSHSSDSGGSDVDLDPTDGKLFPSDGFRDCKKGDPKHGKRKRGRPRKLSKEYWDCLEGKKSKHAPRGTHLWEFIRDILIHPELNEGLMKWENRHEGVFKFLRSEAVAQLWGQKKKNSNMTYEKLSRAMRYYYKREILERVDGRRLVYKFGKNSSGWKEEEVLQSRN
In short: as §1

CRX = CRX (Homo sapiens, UniProt O43186 1-299); settings: protein: recombinant; tags: N-terminal GST; dsDNA, one strand shown
CRX, sequence (O43186 whole entry): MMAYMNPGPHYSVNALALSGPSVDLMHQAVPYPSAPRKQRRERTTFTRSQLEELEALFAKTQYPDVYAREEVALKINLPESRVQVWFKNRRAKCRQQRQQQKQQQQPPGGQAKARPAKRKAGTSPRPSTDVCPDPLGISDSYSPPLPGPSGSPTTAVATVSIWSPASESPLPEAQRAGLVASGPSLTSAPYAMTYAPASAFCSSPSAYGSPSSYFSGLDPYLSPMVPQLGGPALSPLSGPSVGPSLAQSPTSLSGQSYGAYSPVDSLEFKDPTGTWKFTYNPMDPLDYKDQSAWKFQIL
In short: as §1

ETV1 = ETV1 (Homo sapiens, UniProt P50549 1-477); settings: protein: recombinant; tags: N-terminal GST; dsDNA, one strand shown
ETV1, sequence (P50549 whole entry): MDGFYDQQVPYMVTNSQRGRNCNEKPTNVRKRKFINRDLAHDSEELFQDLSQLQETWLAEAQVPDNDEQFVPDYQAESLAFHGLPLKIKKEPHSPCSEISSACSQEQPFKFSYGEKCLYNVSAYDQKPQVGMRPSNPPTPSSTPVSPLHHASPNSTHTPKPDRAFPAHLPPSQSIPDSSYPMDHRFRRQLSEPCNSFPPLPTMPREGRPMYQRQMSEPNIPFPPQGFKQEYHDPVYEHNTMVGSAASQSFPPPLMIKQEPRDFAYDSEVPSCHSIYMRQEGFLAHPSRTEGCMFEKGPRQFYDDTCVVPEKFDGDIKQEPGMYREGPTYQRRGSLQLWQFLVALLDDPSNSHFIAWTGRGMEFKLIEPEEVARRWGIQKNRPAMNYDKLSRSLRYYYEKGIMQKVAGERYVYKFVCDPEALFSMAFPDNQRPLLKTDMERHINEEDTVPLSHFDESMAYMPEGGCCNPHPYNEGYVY
In short: as §1

ERF = target: T6, ERF (Homo sapiens, UniProt P50548 1-548); settings: protein: recombinant; tags: N-terminal GST; dsDNA, one strand shown
T6 sequence: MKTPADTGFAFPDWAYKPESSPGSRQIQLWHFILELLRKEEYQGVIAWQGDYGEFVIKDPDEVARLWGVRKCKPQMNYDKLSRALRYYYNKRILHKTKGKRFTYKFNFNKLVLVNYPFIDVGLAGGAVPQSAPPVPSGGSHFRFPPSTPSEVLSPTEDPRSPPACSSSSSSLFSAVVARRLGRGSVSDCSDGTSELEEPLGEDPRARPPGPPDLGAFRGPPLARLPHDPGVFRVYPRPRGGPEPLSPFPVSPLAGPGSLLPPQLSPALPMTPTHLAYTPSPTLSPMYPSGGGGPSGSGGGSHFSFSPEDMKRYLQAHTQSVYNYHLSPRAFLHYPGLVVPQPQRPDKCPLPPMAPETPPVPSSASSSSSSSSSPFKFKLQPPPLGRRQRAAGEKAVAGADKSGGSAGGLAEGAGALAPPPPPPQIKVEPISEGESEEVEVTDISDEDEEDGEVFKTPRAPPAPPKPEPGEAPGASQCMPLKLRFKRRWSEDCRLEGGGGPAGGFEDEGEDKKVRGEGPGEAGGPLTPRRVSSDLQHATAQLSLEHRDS
In short: as §1

ETV3L = target: T7, ETV3L (Homo sapiens, UniProt Q6ZN32 1-361); settings: protein: recombinant; tags: N-terminal GST; dsDNA, one strand shown
T7 sequence: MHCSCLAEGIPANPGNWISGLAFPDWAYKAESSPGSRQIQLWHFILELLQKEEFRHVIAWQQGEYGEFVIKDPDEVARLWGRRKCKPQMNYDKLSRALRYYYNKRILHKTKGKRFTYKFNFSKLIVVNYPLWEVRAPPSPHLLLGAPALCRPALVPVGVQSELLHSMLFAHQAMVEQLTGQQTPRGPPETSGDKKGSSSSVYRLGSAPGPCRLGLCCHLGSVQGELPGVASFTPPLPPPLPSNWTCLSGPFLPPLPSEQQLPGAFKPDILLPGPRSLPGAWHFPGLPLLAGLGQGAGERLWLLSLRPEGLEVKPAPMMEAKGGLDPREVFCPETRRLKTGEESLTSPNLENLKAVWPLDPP
In short: as §1

ETS2 = target: T8, ETS2 (Homo sapiens, UniProt P15036 1-469); settings: protein: recombinant; tags: N-terminal GST; dsDNA, one strand shown
T8 sequence: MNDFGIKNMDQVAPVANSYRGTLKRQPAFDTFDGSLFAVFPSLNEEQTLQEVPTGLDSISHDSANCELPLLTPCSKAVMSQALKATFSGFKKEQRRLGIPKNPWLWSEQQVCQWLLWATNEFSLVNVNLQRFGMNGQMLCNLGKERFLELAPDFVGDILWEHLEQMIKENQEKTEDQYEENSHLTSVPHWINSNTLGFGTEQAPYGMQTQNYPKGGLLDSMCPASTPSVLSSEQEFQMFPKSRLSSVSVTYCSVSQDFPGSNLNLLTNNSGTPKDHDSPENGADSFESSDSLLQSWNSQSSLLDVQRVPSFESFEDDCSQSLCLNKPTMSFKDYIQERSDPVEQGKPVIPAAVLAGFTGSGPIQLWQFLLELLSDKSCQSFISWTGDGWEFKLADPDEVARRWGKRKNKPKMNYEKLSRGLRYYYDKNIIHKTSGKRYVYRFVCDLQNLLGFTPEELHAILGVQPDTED
In short: as §1

SPDEF = target: T9, SPDEF (Homo sapiens, UniProt O95238 1-335); settings: protein: recombinant; tags: N-terminal GST; dsDNA, one strand shown
T9 sequence: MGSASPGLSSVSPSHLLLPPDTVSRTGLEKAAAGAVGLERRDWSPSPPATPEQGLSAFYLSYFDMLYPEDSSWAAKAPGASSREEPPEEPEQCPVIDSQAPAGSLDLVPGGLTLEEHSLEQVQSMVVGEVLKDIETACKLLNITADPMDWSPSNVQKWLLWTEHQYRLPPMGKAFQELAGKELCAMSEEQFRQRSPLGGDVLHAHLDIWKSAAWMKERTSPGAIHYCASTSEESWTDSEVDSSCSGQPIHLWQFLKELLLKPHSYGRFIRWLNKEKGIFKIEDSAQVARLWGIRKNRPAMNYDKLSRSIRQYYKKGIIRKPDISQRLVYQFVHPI
In short: as §1

ETV7 = target: T10, ETV7 (Homo sapiens, UniProt Q9Y603 1-341); settings: protein: recombinant; tags: N-terminal GST; dsDNA, one strand shown
T10 sequence: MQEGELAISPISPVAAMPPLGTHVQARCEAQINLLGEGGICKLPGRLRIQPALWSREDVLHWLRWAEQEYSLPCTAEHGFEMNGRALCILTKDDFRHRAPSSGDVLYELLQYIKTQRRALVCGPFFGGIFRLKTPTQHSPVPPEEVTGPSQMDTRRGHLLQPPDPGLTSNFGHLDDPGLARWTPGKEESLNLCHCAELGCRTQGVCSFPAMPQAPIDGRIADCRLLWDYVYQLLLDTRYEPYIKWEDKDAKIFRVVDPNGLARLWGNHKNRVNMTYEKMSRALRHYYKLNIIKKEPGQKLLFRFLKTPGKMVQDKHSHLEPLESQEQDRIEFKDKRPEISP
In short: as §1

ELF5 = target: T11, ELF5 (Homo sapiens, UniProt Q9UKW6-2 1-255); settings: protein: recombinant; tags: N-terminal GST; dsDNA, one strand shown
T11 sequence: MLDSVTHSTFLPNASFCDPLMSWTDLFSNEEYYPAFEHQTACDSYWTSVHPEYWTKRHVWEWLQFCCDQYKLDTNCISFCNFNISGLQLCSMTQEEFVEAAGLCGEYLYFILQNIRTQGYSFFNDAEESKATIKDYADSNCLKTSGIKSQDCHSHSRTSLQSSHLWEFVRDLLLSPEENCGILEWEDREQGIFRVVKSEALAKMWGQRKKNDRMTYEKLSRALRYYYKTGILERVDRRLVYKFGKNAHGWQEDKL
In short: as §1

ETV3 = target: T12, ETV3 (Homo sapiens, UniProt P41162-2 1-143); settings: protein: recombinant; tags: N-terminal GST; dsDNA, one strand shown
T12 sequence: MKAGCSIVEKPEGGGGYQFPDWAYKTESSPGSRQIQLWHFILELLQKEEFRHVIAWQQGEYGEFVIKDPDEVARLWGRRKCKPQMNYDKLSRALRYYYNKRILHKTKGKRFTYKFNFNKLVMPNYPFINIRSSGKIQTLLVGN
In short: as §1

ETV6 = ETV6 (Homo sapiens, UniProt P41212 1-452); settings: protein: recombinant; tags: N-terminal GST; dsDNA, one strand shown
ETV6, sequence (P41212 whole entry): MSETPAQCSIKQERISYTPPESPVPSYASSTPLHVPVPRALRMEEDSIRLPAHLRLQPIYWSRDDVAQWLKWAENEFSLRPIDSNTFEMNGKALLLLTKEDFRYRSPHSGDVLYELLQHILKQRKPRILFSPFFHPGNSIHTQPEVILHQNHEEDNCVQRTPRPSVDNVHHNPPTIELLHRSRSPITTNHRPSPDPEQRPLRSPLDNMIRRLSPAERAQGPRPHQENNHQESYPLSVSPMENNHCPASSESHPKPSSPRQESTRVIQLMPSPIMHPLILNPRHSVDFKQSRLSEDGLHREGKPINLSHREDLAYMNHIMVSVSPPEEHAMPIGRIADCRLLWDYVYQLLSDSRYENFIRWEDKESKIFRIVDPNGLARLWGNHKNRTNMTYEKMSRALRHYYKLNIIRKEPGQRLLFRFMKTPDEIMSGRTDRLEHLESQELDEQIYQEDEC
In short: as §1

Sequence: TTTGAC
- binding signal (FEV): 1.37 fold enrichment (6-mer frequency, TF over GST control)
- binding signal (ETV5): 1.5 fold enrichment (6-mer frequency, TF over GST control)
- binding signal (HSF1): 1.35 fold enrichment (6-mer frequency, TF over GST control)
- binding signal (SPIC): 1.3 fold enrichment (6-mer frequency, TF over GST control)
- binding signal (ELF4): 1.47 fold enrichment (6-mer frequency, TF over GST control)
- binding signal (ELK4): 1.41 fold enrichment (6-mer frequency, TF over GST control)
- binding signal (ETV2): 1.5 fold enrichment (6-mer frequency, TF over GST control)
- binding signal (ELF3): 1.39 fold enrichment (6-mer frequency, TF over GST control)
- binding signal (CRX): 1.37 fold enrichment (6-mer frequency, TF over GST control)
- binding signal (ETV1): 1.42 fold enrichment (6-mer frequency, TF over GST control)
- binding signal (ERF): 1.49 fold enrichment (6-mer frequency, TF over GST control)
- binding signal (ETV3L): 1.35 fold enrichment (6-mer frequency, TF over GST control)
- binding signal (ETS2): 1.33 fold enrichment (6-mer frequency, TF over GST control)
- binding signal (SPDEF): 1.48 fold enrichment (6-mer frequency, TF over GST control)
- binding signal (ETV7): 1.58 fold enrichment (6-mer frequency, TF over GST control)
- binding signal (ELF5): 1.34 fold enrichment (6-mer frequency, TF over GST control)
- binding signal (ETV3): 1.38 fold enrichment (6-mer frequency, TF over GST control)
- binding signal (ETV6): 1.4 fold enrichment (6-mer frequency, TF over GST control)
